Fewer than 10 of roughly 2,000 compounds were called active. The list is a sample of the results. A number with no mark means an inactive call.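 The calls were made as follows: active = growth inhibition of at least 75% in every replicate, which also brings the mean inhibition to 75% or more; inconclusive = mean inhibition 75% or more but some replicate under 75%; inactive = the rest.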

A short description of this assay: growth inhibition of PfHsp90-dependent yeast, primary screen, antimalarial PfHsp90 inhibitor project, S. cerevisiae, BacTiter-Glo luminescence (AID 504594).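 Also: 0% = DMSO neutral control wells and 100% = 20 µM radicicol control wells; higher value means stronger growth inhibition because the sign is flipped.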 Conditions: S. cerevisiae expressing PfHsp90, BacTiter-Glo growth, 48 h; at 9.4 µM; hits give high values.
Consider `CC1(C)CC(C(CC(=O)O)c2ccccc2)CCO1` (stereo not given), for which the growth inhibition is -0.107%.
`Cc1ccc(OCCCCn2ccnc2C)c(C)c1`: the growth inhibition is -3.77%.
`CC(C)N(Cc1nccn1C)C(=O)CC1C(=O)NCCN1Cc1ccccc1C(F)(F)F` (stereo not given): the growth inhibition is -0.671%.
On to `CC(C)c1ccc2[nH]c3c(c2c1)CCCC3=O`, for which the growth inhibition was 0.593%.
For the molecule `O=C(NCc1ccco1)/C(=C\C=C\c1ccccc1)NC(=O)c1ccccc1Br`, the growth inhibition was -0.463%.
Take `CCc1ccc(CN(C)Cc2nc(Cc3ccccc3)no2)nc1`: the growth inhibition was -0.638%.
Then `CCOC(=O)c1ccc(N2C(=O)C(CC(=O)NC)N(CCc3ccc(OC)c(OC)c3)C2=S)cc1` (stereo not given), with 8.13%.
As to `O=C(O)C[C@@H](O)C(=O)O`, the growth inhibition is -8.31%.
As to `Cc1nc(N)sc1C(=O)N/N=C/c1ccco1`, the growth inhibition is -1.68%.
Regarding `CC(C)(C)NCC(O)COc1ccccc1C(=O)CCc1ccccc1` (stereo not given), the growth inhibition is -4.71%.
Consider `O=C(NCCc1cccc(F)c1)[C@@H]1CSC2c3ccccc3C(=O)N21` (stereo not given in full), for which the growth inhibition was 3.04%.
For `CC(C)CCNC(=O)[C@H](CC(C)C)NC(=O)[C@H]1O[C@@H]1C(=O)O`, the growth inhibition was -0.406%.
In the case of `COc1ccc2[nH]c3c(c2c1)CCn1c-3nc2ccccc2c1=O`, the growth inhibition was 0.118%.
`O=c1ccc2c(o1)/C(=C/C=C(Cl)Cl)CCC2`: the growth inhibition was -2.29%.
`COc1ccccc1C(=O)N=C1NC(=O)CC2C(=O)NCCN12` (stereo not given): the growth inhibition was 2.95%.
Turning to `Cc1csc(CCc2nc(C)cs2)n1`, the growth inhibition was 0.825%.
For the molecule `CCn1c(SCC(=O)c2ccccc2)nc2ccccc2c1=O`, the growth inhibition was -10.3%.
Then `O=C1NCC2=C1C(c1ccccc1)Nc1ccccc1N2` (stereo not given), with 6.48%; and `COc1ccc(/C=C2\CC/C(=C\c3ccc(OC)c(OC)c3)C2=O)cc1OC`, with -15.8%; and `CCc1cc2c(C)cc(=O)oc2cc1OC(=O)C1CCCN1C(=O)OC(C)(C)C` (stereo not given), with 5.63%.
For the molecule `CCc1cc2c(=O)c(-c3nc(C)cs3)c(CCCC(=O)O)oc2cc1O`, the growth inhibition is -4.53%.
Regarding `COC(=O)c1cc(-c2ccc(OC)c(OC)c2)on1`, the growth inhibition was -8.12%.
Under `COc1ccc(C(=O)Nc2ncc3c(n2)CC(C)CC3=O)cc1` (stereo not given) stands -12.5%.
Under `Cc1ccsc1C1NC(=O)c2ccccc2N1` (stereo not given) stands -12.4%; under `C[C@H](NC(=O)C1(c2ccccc2)CCN(C(=O)[C@H]2CSCN2C(=O)OC(C)(C)C)CC1)C(=O)O`, -9.59%.
As for `COc1ccc(CC(=O)N2CC3(C)CC2CC(C)(C)C3)cc1OC` (stereo not given), the growth inhibition was 12.2%.
Consider `CCOCCCNCc1cn(-c2ccc(F)cc2F)nc1-c1ccccc1C`, for which the growth inhibition was 5.3%.
In the case of `COc1ccccc1C1(CC(=O)N2CCCCC2)CCOC(C(C)C)C1` (stereo not given), the growth inhibition was 14.4%.
Then `CC(C)CC(=O)NC(NC(=O)CC(C)C)c1cccc([N+](=O)[O-])c1`, with 2.96%; and `CCN(CC)CCN1C(=O)C(=O)/C(=C(/O)c2c(C)[nH]c(C(=O)OC)c2C)C1c1cccnc1` (stereo not given), with -4.71%.
Take `Oc1c(Cl)cc(Cl)c(Cl)c1Cc1c(O)c(Cl)cc(Cl)c1Cl`: the growth inhibition was 104% (active).
On to `Cc1ccc(Nc2ncccc2C(=O)O)cc1C`, for which the growth inhibition was -4.41%.
For the molecule `COc1cc(NC(=O)N[C@@H](Cc2ccccc2)C(=O)O)cc(OC)c1`, the growth inhibition was 5.35%.
Under `COc1ccccc1OCC(=O)O` stands -2.4%.
With `COc1cccc(C2CCCN2Cc2nc(CCC(C)C)no2)c1` (stereo not given), the growth inhibition is 11.4%.
As for `O=C(Nc1ccc(F)c([N+](=O)[O-])c1)c1ccc2c(c1)OCCO2`, the growth inhibition was -4.38%.
Then `Cn1c(SCC(=O)c2ccccc2)nnc1-c1ccncc1`, with 0.861%; and `Cc1ccc2nc3c(cc(C(=O)NCC4CCCO4)c(=N)n3CCCOC(C)C)c(=O)n2c1` (stereo not given), with 4.47%.
Take `Cc1ccc(CN2CCN(Cc3cn[nH]c3C3CCCCC3)CC2CCO)cc1` (stereo not given): the growth inhibition is -25.7%.
Under `COc1ccc(-c2cc(=O)oc3cc(OC(C)C(=O)O)ccc23)cc1` (stereo not given) stands -0.213%.
For the molecule `C#CCOc1ccc2c(C)cc(=O)oc2c1`, the growth inhibition is -0.459%.
Turning to `COC(=O)c1cc(OC)c(OC)cc1NC(=O)CN1C(=O)c2ccccc2C1=O`, the growth inhibition was -14.3%.
`CC(=O)Oc1ccc(C2OC(=O)c3ccccc3N2C(C)=O)cc1` (stereo not given): the growth inhibition was -6.47%.
For `CC1(C)CC(CC(=O)O)(c2ccc(Cl)cc2)CCO1` (stereo not given), the growth inhibition was 4.78%.
As to `O=C(CC(NC(=O)OCc1ccccc1)C(=O)O)OCc1ccccc1` (stereo not given), the growth inhibition was 0.482%.
Then `COc1c2c(nc3occc13)C(CC=C(C)C)(OC)C(O)CC2` (stereo not given), with 3.58%; and `CC(=O)N1N=C(c2cccs2)CC1c1ccc(C)o1` (stereo not given), with 15.9%; and `COc1ccc2cc(C(=O)Nc3ccc(S(N)(=O)=O)cc3)sc(=O)c2c1OC`, with 5.36%.
Under `C=CCNC(=O)c1ccc(-c2cccc([N+](=O)[O-])c2)o1` stands 0.359%; under `N#Cc1cc2c([nH]c1=O)CCCC2`, 8.49%.
For `Cc1ccccc1NC(=O)NCCc1c[nH]c2ccccc12`, the growth inhibition was 17.7%.
For `Cc1ccc2nc(N=C(N)N)nc(C)c2c1`, the growth inhibition is -4.91%.
With `COC(=O)c1[nH]c(=O)c2ccccc2c1O`, the growth inhibition is -11.7%.
Turning to `C=C(C)c1nc2cc(OC)c(OC)cc2c(=O)o1`, the growth inhibition is 12.6%.
Turning to `CCN1CCN(C(=S)c2ccc(OC)cc2)CC1`, the growth inhibition was -1.26%.
Under `CC(=O)O[C@H]1C(=O)[C@@]2(C)[C@H]([C@H](OC(=O)c3ccccc3)[C@]3(O)C[C@H](OC(=O)[C@H](O)C(NC(=O)c4ccccc4)c4ccccc4)C(C)=C1C3(C)C)[C@]1(OC(C)=O)CO[C@@H]1C[C@@H]2O` (stereo not given in full) stands 4.3%; under `NS(=O)(=O)c1ccc(CCNC(=O)C2CCCN2C(=O)OCc2ccccc2)cc1` (stereo not given), -1.5%.
Take `COc1ccc(CNC(=O)C2CCCN2C)cc1OC` (stereo not given): the growth inhibition is -16.4%.
With `CC1(c2ccccc2)CC(C)(C)N2C(=O)C(=O)c3cccc1c32` (stereo not given), the growth inhibition is -3.23%.
Then `Cc1ccc(P(=O)(CSC(=N)N)c2ccc(C)cc2)cc1`, with -1.66%.
Consider `O=C1C(=O)N2C(=C1C(=O)N1CCCCCC1)c1ccccc1CC21CCCC1`, for which the growth inhibition was -4.5%.
In the case of `Cc1ccc2[nH]c3c(c2c1)CN(C(=O)CN1CCSCC1)CC3`, the growth inhibition is -8.61%.
As for `O=Cc1ccccc1Oc1ccccc1`, the growth inhibition was -0.351%.
For the molecule `O=C(O)c1ccccc1OCCOc1ccccc1`, the growth inhibition is 3.6%.
Regarding `CN(Cc1c(C(=O)N(C)Cc2ccccc2)nc2ccccn12)CC1Cc2ccccc2O1` (stereo not given), the growth inhibition was 11.4%.
On to `Cc1c(Cc2ccccc2)c(=O)oc2c(CN(C)C)c(O)c(Cl)cc12`, for which the growth inhibition was -2.33%.
`O=C(O)c1ccc(OCCn2ccnc2)cc1`: the growth inhibition is -4.4%.
For the molecule `C[N+]1(C2CCC3CCCC2C3O)CCCCC1` (stereo not given), the growth inhibition was -8.1%.
As to `O=C1c2ccccc2C(=O)N1/N=C/c1ccc(Oc2ccc([N+](=O)[O-])cn2)cc1`, the growth inhibition is 4.52%.
Turning to `CCOCCn1c(C(C)O)nc2ccccc21` (stereo not given), the growth inhibition was -8.58%.
Consider `CC(=O)c1c(C)[nH]c(C(=O)OCc2ccccc2)c1C`, for which the growth inhibition was -16%.
Turning to `O=C(Cc1ccccc1[N+](=O)[O-])NCc1ccncc1`, the growth inhibition is 15%.
For the molecule `Cc1cc(=O)oc2cc(OC(C)C(=O)NCC3CCCO3)ccc12` (stereo not given), the growth inhibition was -2.4%.
As for `COC(=O)c1ccccc1NC(=O)NCc1ccccc1`, the growth inhibition was -7.31%.
On to `CC12CC(c3ccccc3O1)C(C(=O)N1CCOCC1)C(=O)N2` (stereo not given), for which the growth inhibition is -11.3%.
Consider `CC(C)(C)C(=O)NCCCNc1ccc([N+](=O)[O-])cc1`, for which the growth inhibition is 4.14%.
Turning to `CC(=O)OCC(OC(C)=O)C(OC(C)=O)C(OC(C)=O)C(=O)Nc1cccc(C)c1` (stereo not given), the growth inhibition is -0.0548%.
For the molecule `CC(C)CN1CC(C(=O)O)CC1=O` (stereo not given), the growth inhibition is -3.33%.
Under `CCOC(=O)n1c(=O)oc2ccccc21` stands -13.3%.
Consider `Cc1ccc2c(c1)C1OCCC1C1N2C(=O)C2C(C(=O)O)C3C=CC21O3` (stereo not given), for which the growth inhibition is -2.86%.
Take `CCOC(=O)N1CCc2[nH]c3ccc(C)cc3c2C1`: the growth inhibition is -0.0125%.
For `O=C(CN1CC[n+]2c(-c3cccs3)csc21)c1ccc(Br)cc1`, the growth inhibition was -7.32%.
Under `COC(=O)CN1C(=S)N(c2ccc(F)cc2)C(=O)C1CC(=O)Nc1ccccc1` (stereo not given) stands 9.33%.
On to `O=C(O)c1ccccc1C(=O)OCCCCOC(=O)c1ccccc1C(=O)O`, for which the growth inhibition was -3.9%.
In the case of `C=C(C)[C@@H]1CC=C(CN2CCC(N3CCC(C(=O)N4CCCC4)CC3)CC2)CC1`, the growth inhibition was -0.183%.
Under `COc1ccc(-n2cc(CNCc3cccnc3)c(-c3cccc(F)c3)n2)cc1` stands -18.3%; under `COc1cc(C(=O)N/C(=C\c2cn(C)c3ccccc23)C(=O)NCCCO)cc(OC)c1OC`, 13.5%.
In the case of `O=C(c1ccc(Cl)cc1)C1CCCN(Cc2ccc(Oc3ncccn3)cc2)C1` (stereo not given), the growth inhibition was -7.65%.
In the case of `CC1CCN(C(=O)Oc2ccccc2)CC1`, the growth inhibition is 5.73%.
With `CC(=O)c1ccc(CCCCCCCCCC(=O)O)s1`, the growth inhibition was -16.6%.
On to `Cc1cccc(Oc2coc3cc(OC(=O)c4cncc(Br)c4)ccc3c2=O)c1`, for which the growth inhibition was -0.933%.
Take `Cc1csc(-c2coc3cc(O)cc(C)c3c2=O)n1`: the growth inhibition is 23.5%.
As to `O=c1c2ccccc2nc2n1CCCN2`, the growth inhibition is 6.84%.
Under `Cc1ccc2c(CN3CCN(Cc4ccc5c(c4)OCO5)CC3)cc(=O)oc2c1C` stands 0.516%; under `Cn1c(=O)[nH]c2nnc(-c3ccc(Cl)c(Cl)c3)nc2c1=O`, 1.34%.
